From PubChem
MCF10A rereplic = A quantitative high throughput screen for small molecules that induce DNA re-replication in MCF 10a normal breast cells; MCF 10A DNA re-replication, Hoechst nuclear intensity, 48 h; Potency, µM (top dose mostly 46.1 µM), for the others: top-dose activity, positive = re-replication, most hits filed as activators; actives 2.9% (n = 350,000); AID 624296, 2012; note: potency is the fitted concentration of half-maximal effect; % of control where 0% means no effect; nearly all actives have a fitted effect of over 50% in size
Giardia kill = Small Molecules that selectively kill Giardia lamblia: qHTS; Giardia lamblia trophozoite viability; activity change, % at 7.66 µM, hits read low; actives 0.15% (n = 340,000); AID 540267, 2011; in the data active = activity change below about -80%; inconclusive = between about -30% and that limit;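 note: parasites exposed to compound for two days anaerobically before the ATP read; % is set by controls: 0 for no effect and ±100 for the full control effect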
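Trophozoite viability was measured as ATP-dependent luminescence, read 15-30 min after reagent addition. Before that, parasites at 100 cells/well were exposed to compounds for 48 h, anaerobically, at 37 deg C.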
Vif-APOBEC3G blk = qHTS for Inhibitors of Vif-A3G Interactions: qHTS | DNA dC->dU-editing enzyme APOBEC-3G (Homo sapiens), Q9HC16 | HeLa A3G-eYFP + Vif (tagged APOBEC3G with the HIV-1 protein that degrades it), YFP fluorescence, overnight | Potency, µM (series often up to 46.1 µM), inactives show at the top dose activity, negative = active, usual class: inhibitors | actives 0.076% (n = 410,000) | AID 602310, 2012; note: potency is the fitted concentration of half-maximal effect; % is set by controls: 0 for no effect and ±100 for the full control effect; nearly all actives have a fitted effect of over 60% in size
Target sequence (Q9HC16 whole entry, looked up): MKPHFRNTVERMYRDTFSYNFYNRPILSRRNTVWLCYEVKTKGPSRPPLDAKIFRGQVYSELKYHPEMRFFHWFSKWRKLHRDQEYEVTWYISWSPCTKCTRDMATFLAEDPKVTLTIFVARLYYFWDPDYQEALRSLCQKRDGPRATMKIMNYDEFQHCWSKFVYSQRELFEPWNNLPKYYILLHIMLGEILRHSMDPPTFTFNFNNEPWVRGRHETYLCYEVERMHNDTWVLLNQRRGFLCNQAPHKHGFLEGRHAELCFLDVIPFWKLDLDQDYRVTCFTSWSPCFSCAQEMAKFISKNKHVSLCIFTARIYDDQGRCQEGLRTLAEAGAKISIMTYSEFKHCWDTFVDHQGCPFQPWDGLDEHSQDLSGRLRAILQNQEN
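HeLa cells stably expressing Vif and C-terminally eYFP-tagged A3G, seeded overnight at 37 deg C, then exposed to compound by pintool overnight at 37 deg C. Rise in yellow fluorescence (Ex 488/Em 500-530, Acumen) marks blocked Vif-driven A3G degradation.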
Vif-APOBEC3F blk = qHTS for Inhibitors of Vif-A3F Interactions: qHTS. Potency, µM (titrated, usually from 46.1 µM), without a hit: at the top dose activity, negative = active. HeLa A3F-eYFP + Vif (tagged APOBEC3F with the HIV-1 protein that degrades it), YFP fluorescence increase. actives 0.2% (n = 390,000); note: potency is the fitted concentration of half-maximal effect; % of control where 0% means no effect; nearly all actives have a fitted effect of over 65% in size
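Fluorescence increase (Ex 488/Em 500-530) after overnight compound treatment at 37 deg C flags inhibition of Vif-driven A3F-eYFP loss in stable HeLa A3F-eYFP/Vif cells seeded overnight beforehand.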
IL-1B inflam inh = qHTS for Inhibitors of Inflammasome Signaling: IL-1-beta AlphaLISA Primary Screen | activity change, % at 57.5 µM | actives 4.7% (n = 360,000) | THP-1 LPS/ATP IL-1B secretion, AlphaLISA, 16 h; hits give low values; in the data active = activity change below about -50%; inconclusive = mostly about -30% to -49%; note: % is set by controls: 0 for no effect and ±100 for the full control effect
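THP-1 cells pretreated 1 hr with compounds (up to 57.5 uM final), then stimulated with LPS (250 ng/mL final) plus ATP (1.25 mM final); secreted IL-1B measured by AlphaLISA after 16 hr, decreased signal indicating inhibition.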
SW480 rerep = A quantitative high throughput screen for small molecules that induce DNA re-replication in SW480 colon adenocarcinoma cells; SW480 DNA re-replication, Hoechst DNA content imaging, 48 h; Potency, µM (titrated, usually from 46.1 µM), inactives show top-dose re-replication activation, actives largely listed as activators; actives 1.8% (n = 340,000); note: potency is the fitted concentration of half-maximal effect; % of control where 0% means no effect; nearly all actives have a fitted effect of over 55% in size
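250 cells/well; 23 nL cpd via pin tool; 48 hr, 37 C, 5% CO2; Hoechst 40 min; imager read of total nuclear intensity, ex 405/em 500-530 nm.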
* = called active by the depositor; ? = inconclusive; nt = not tested or not shown; [ ] = dose if it differs, or a comment. Most compounds without a hit are left out; they make up all but 6.9% or so of the library. Unless noted, calls come from the whole dose curve; as a rule, active = well fitted curve in the direction sought with a large enough effect; inconclusive = small, poorly fitted or top-dose-only effect, or another doubt; inactive = no such curve, though single readings can be large; an effect the other way counts as inactive or inconclusive.

SMILES	MCF10A rereplic	Giardia kill	Vif-APOBEC3G blk	Vif-APOBEC3F blk	IL-1B inflam inh	SW480 rerep
Cc1sc2ccccc2[n+]1CCCC[n+]1c(C)sc2ccccc21	nt	nt	2%	nt	nt	nt
C=CCOc1ccccc1CNc1ccc2c(c1)OCCO2	4%	3	-12%	-1%	-75*	24%
COc1ccc([C@H]2CC(=O)C=C(c3ccc(OC)cc3OC)C2)cc1	?	7	?	-4%	50	13µM*
O=C(COC(=O)c1cc([N+](=O)[O-])ccc1NCCO)NCc1cccs1	0.65µM*	6	3%	4%	18	-40%
C/C(=N\NC(=O)COc1ccc(C)cc1Br)c1cc([N+](=O)[O-])cs1	8.2µM*	?	1%	?	-10	9.2µM*
Nc1c(C(=O)NCc2ccccc2)c2nc3ccccc3nc2n1CCCN1CCOCC1	18µM*	-8	-6%	0%	-29	18µM*
CCOC(=O)C1CCCN(c2c(C(=O)c3ccccc3)cnc3ccc(F)cc23)C1 (configuration not stated)	nt	nt	5%	8%	nt	nt
COCCNc1oc(-c2ccc(C)cc2)nc1C#N	2%	-10	1%	-13%	?	-173%
Cc1nn2cc(-c3cccc(Cl)c3)cnc2c1Br	?	-19	-25%	2%	10	?
Cc1cc(C(=O)COc2cccnc2[N+](=O)[O-])c(C)n1Cc1cccs1	?	-94*	-17%	-2%	-17	11%
COc1ccc(-c2nc(C)c(CCNC(=O)c3cc(OC)c(OC)c(OC)c3)s2)cc1OC	nt	nt	-3%	8%	nt	nt
CC1(C)Cc2c(sc3nc[nH]c(=O)c23)CO1	-10%	-7	-3%	-6%	5	5.2µM*
CC[N+](C)(C)c1ccc(/C=C/c2ccncc2)cc1	nt	nt	10µM*	nt	nt	nt
C/C(=N\OCC(=O)NC12CC3CC(CC(C3)C1)C2)c1cc2ccccc2o1	21µM*	-6	-8%	-19%	-91*	?
CCN(Cc1cccc(S(=O)(=O)O)c1)c1ccc(C(=C2C=CC(=[N+](CC)Cc3cccc(S(=O)(=O)O)c3)C=C2)c2ccccc2S(=O)(=O)[O-])cc1	nt	nt	4%	nt	nt	nt
O=[N+]([O-])c1ccc(OC/C=C2\Oc3ccc([N+](=O)[O-])cc3C2N2CCOCC2)cc1 (configuration not stated)	?	13	-10%	nt	-59*	1%[9.22 µM]
O=C(/C=C/c1cccs1)c1ccc([N+](=O)[O-])cc1	-1%	?	-2%	13%	-18	-143%
CCc1ccc(NCc2cc3ccc(OC)cc3n(CC(=O)Nc3ccccc3C)c2=O)cc1	nt	nt	-4%	-5%	nt	nt
C=CCOc1cccc(C2C(C(=O)c3cc4ccccc4o3)=C(O)C(=O)N2c2cc(C)on2)c1 (configuration not stated)	21µM*	-9	-5%	-3%	-4	?
CN1CCN(C2Cc3cc(F)ccc3Sc3ccc(Cl)cc32)CC1 (configuration not stated)	21µM*	3	-8%	-13%	?	?
C=CC(=O)N1CCC[C@@H](n2nc(-c3ccc(Oc4ccccc4)cc3)c3c(N)ncnc32)C1	nt	nt	-3%[92.2 µM]	nt	nt	nt
CCCCCCSc1ccc(-c2nc3ccccn3c2NCCCC)cc1	?	23	-12%	-4%	?	0%
Cc1ccc(NC(=O)c2cc(N3C(=O)CCC3=O)ccc2N2CCOCC2)cc1	-2%	0	2%	16%	25	-1%
NC(=S)N/N=C/c1ccccc1OC(=O)/C=C/c1ccccc1	-1%	2	0%	11µM*	?	?
O=C(Oc1cccc2cccnc12)c1cccs1	5.2µM*	10	-9%	1%	123	?
SMILES	MCF10A rereplic	Giardia kill	Vif-APOBEC3G blk	Vif-APOBEC3F blk	IL-1B inflam inh	SW480 rerep
CCc1cc2c(cc3c(=O)n(CC(=O)N4CCN(c5cccc(C)c5C)CC4)nc(CC)n32)s1	nt	nt	-1%	6%	nt	nt
O=C1Nc2c(ccc(Cl)c2Cl)C(=O)C1(F)c1ccccc1 (configuration not stated)	?	-6	-12%	?	-99*	?
COc1ccc(S(=O)(=O)Nc2cc3c(cc2C(C)=O)OCO3)cc1	18µM*	17	?	-24%	21	?
CC(C)(C)C(=O)OCc1cc(=O)n2nc(C3CCCCC3)sc2n1	nt	nt	4%	-12%	nt	nt
CC(C)Cc1ccc(C(C)/C=C2/CCC(CN3CCCCC3)C2=O)cc1 (configuration not stated)	15µM*	-19	-17%	2%	-106*	?
COc1ccc(NC2C=CS(=O)(=O)C2)c(OC)c1 (configuration not stated)	?	16	-4%	-6%	-61*	-8%
COC(=O)Cn1ccc(-c2ccc(Cl)cc2)c(C#N)c1=O	0%	25	-1%	7%	19	-4%
CCN(CC)CC(O)CNc1ccnc2c(Cl)ccc(Cl)c12 (configuration not stated)	-3%	1	4%	-12%	-66*	3%
O=C(c1ccc(S(=O)(=O)N2CCOCC2)cc1)N1CCN(C2=NS(=O)(=O)c3ccccc32)CC1	0%	0	1%	-3%	2	-4%
COc1ccc(-c2cc(OC(=O)c3ccc(F)cc3)c3c(C)oc(C)c3c(=O)c2)cc1OC	nt	nt	0%	-15%	nt	nt
CCOC(=O)C1(C)C=C(Nc2cccc(C(=O)O)c2)C(=O)N1c1cccc(C(=O)O)c1 (configuration not stated)	nt	nt	2%	-8%	nt	nt
COc1ccc(C2=CC(=O)C[C@H](c3ccc(OC)cc3)C2)cc1	?	-9	0%	0%	-2	-4%
COc1ccc(C(=O)Nc2ccc3[nH]c(-c4cccc(OC)c4)cc(=O)c3c2)cc1	0.58µM*	-9	-22%	0%	81	0.65µM*
CC1=C(C(=O)Nc2ccc(CC(=O)NCc3ccc(OC(C)C)cc3)cc2)SCCO1	0.33µM*	?	-3%	-2%	62	?
CC(C)C[C@H](NC(=O)[C@@H](Cc1c[nH]c2ccccc12)NC(=O)[C@@H](Cc1ccc(O)cc1)NC(=O)[C@@H](CO)NC(=O)[C@@H](Cc1c[nH]c2ccccc12)NC(=O)C(Cc1cnc[nH]1)NC(=O)C1CCC(=O)N1)C(=O)N[C@@H](CCCN=C(N)N)C(=O)N1CCC[C@@H]1C(=O)NCC(N)=O (some centres not stated)	-3%	nt	nt	nt	nt	-2%
CCOc1ccc(NC(=O)c2c(C)nn(-c3ccc(F)cc3)c2-n2cccc2)cc1	nt	nt	0%	3%	nt	nt
O=c1c2c3c(sc2nnn1Cc1ccc(Br)cc1)CCCC3	nt	nt	-2%	3%	nt	nt
COc1ccc2c(C)nc(Nc3nc(-c4ccccc4)cc(=O)[nH]3)nc2c1	4.6µM*	6	-7%	9%	-63*	3.7µM*
